Sampled rows, rich in hits. Any-hit rate of the full collection: about 10%.
Pf growth 96h: inhibits malaria parasite growth, 96 h. 6.9% of 320,000 active. Potency, µM (doses to about 28.7 µM), without a hit: top-dose activity change, negative = inhibition, actives largely listed as inhibitors. AID 504834. P. falciparum luciferase reporter growth, 96 h; active = well fitted inhibition curve with a large enough effect; inconclusive = small, poorly fitted or top-dose-only effect, or another doubt; inactive = no such curve, though single readings can be large or run the other way; also: % is scaled to controls: 0 for no effect and ±100 for the full control effect
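P. falciparum expressing integrated firefly luciferase, in erythrocytes at 2% hematocrit, 0.05% parasitemia, incubated with compounds 96 h at 37 C, 5% CO2. Growth inhibition read as loss of luminescence; two-generation exposure targets delayed-death apicoplast inhibitors.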
SARS PLpro yeast: inhibitors of SARS-CoV papain-like protease in yeast. S. cerevisiae expressing SARS-CoV PLpro, growth rescue. Potency, µM (series often up to 32.9 µM), without a hit: at the top dose activity, positive = growth rescue, hits mostly activators. AID 485353. 0.19% of 330,000 active; also: 0% is about no effect; nearly all actives have a fitted effect of over 55% in size
Pf growth 48h: P. falciparum growth inhibition at 48 hours (one generation); 5.9% of 310,000 active; P. falciparum luciferase growth in erythrocytes, 48 h; AID 504832; Potency, µM (series often up to 28.7 µM), without a hit: at the highest dose activity change, negative = inhibition, most hits filed as inhibitors; active = well fitted inhibition curve with a large enough effect; inconclusive = small, poorly fitted or top-dose-only effect, or another doubt; inactive = no such curve, though single readings can be large or run the other way; also: % is scaled to controls: 0 for no effect and ±100 for the full control effect
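In quantitative HTS format, infected erythrocytes bearing luciferase-reporter parasites were treated for a single generation at 37 C. Luminescence after adding detection reagent served as the growth measure.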
NS1 inh: blocks influenza NS1 protein function; Potency, µM (series often up to 46.1 µM), without a hit: top-dose activity, positive = more growth; 0.4% of 270,000 active; AID 2326; also: actives are rising curves; nearly all actives have a fitted effect of over 50% in size
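A cell-based growth assay was used: compounds that relieve NS1-induced slow growth of budding yeast raise OD600. Assay medium was yeast nitrogen base with ammonium sulphate and -URA supplement, pH 6.0, with 2% galactose.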
* marks the source's active call; other numbers are inactive results; i = inactive; ? = inconclusive; . = no result shown; [ ] = dose if it differs, or a comment. Unless noted, calls follow the shape of the full dose curve. Potency is read from the fitted curve at half-maximal effect.

SMILES	Pf growth 96h	SARS PLpro yeast	Pf growth 48h	NS1 inh
O=C(CSCc1c(Cl)cccc1Cl)Nc1nccs1	?	13.5%	25.6%	9.1%
O=C(CCC1CCCN(C(=O)c2cccnc2)C1)NCc1ccccc1F (stereo unspecified)	-13.2%	-1.6%	11.8%	3.1%
Cc1ccc(S(=O)(=O)N2CCOCC2)cc1NC(=O)COC(=O)c1cc(=O)c2ccccc2o1	-0.3%	22.1%	-0.3%	9.8%
CSc1nc(C(=O)N2CCCC(Nc3ccc(C)c(C)c3)C2)cs1 (stereo unspecified)	11.9%	-2.1%	-14.3%	0.9%
Cc1ccc(C)c(-c2cc(C(=O)Nc3cccnc3)c3ccccc3n2)c1	2.08µM*	-5.9%	11.7µM*	-52.4%
N#CCSc1ccccc1NC(=O)COC(=O)CCNC(=O)c1ccc([N+](=O)[O-])cc1	3.0%	-2.1%	12.8%	.
O=C(O)c1nn(-c2ccccc2C(F)(F)F)cc1O	19.9%	-5.3%	?	?
CCOC(=O)C1CCN(C(=O)c2ccccc2NC(=O)C2=C(C)OCCS2)CC1	?	-2.1%	10.4µM*	8.0%
CCCCC(=O)N1CCCC(c2nc3c(nnn3Cc3cc(C)ccc3C)c(=O)[nH]2)C1 (stereo unspecified)	?	-4.0%	8.28µM*	-9.7%
COc1ccc(CNc2nc(C)c([N+](=O)[O-])c(C)c2C#N)cc1	?	11.0%	-26.9%	4.4%
Cc1ccc(O)c(C(=O)c2cnc3c(c2)CN(CCC(C)C)C(=O)N3)c1	5.22µM*	-4.0%	2.94µM*	1.3%
Cn1c(=O)[nH]c(=O)c2c1nc(SCCO)n2CC(O)COc1ccccc1 (stereo unspecified)	?	0.9%	3.3%	3.3%
Cc1cccc2sc(N(CCCN(C)C)C(=O)c3ccc(C(=O)c4ccccc4)cc3)nc12	-101.7%	0.0%	6.57µM*	-32.2%
CN(C(=O)COc1ccc(-c2nnco2)cc1)C1CCS(=O)(=O)C1 (stereo unspecified)	18.9%	4.1%	-0.9%	.
COc1cc(CCC(=O)Nc2ccc(C)c(S(=O)(=O)N3CCCCCC3)c2)cc(OC)c1OC	10.4µM*	3.8%	11.7µM*	.
Cc1ccccc1C(=O)N1CCC(C(=O)Nc2ccc(C)c(S(=O)(=O)N3CCCCC3)c2)CC1	?	-3.6%	13.1µM*	.
COc1cccc(NC(=O)CSc2nc3ccccc3c(=O)n2CCCC(=O)NCC2CCCO2)c1 (stereo unspecified)	9.28µM*	0.4%	?	-30.6%
Cc1c(Cl)sn(-c2ccc(Cl)cc2)c1=O	?	-5.7%	?	-57.5%
CN(C)CCCN(C(=O)c1ccc2c(c1)CCCC2)c1nc2c(F)cccc2s1	?	27.1%	9.28µM*	3.4%
CCOC(=O)N1CCN(CC(=O)N2c3ccccc3CCc3ccccc32)CC1	?	0.0%	5.0%[5.75 µM]	.
COc1ccc(Cl)cc1NC(=O)CSc1nc(NS(=O)(=O)c2ccccc2)cc(=O)[nH]1	8.28µM*	2.0%	0.0%	12.9%
Cc1sc(NC(=O)c2ccco2)c(CN2CCN(c3ccccn3)CC2)c1C	8.1%	-13.6%	9.28µM*	-127.7%
O=C1c2ccccc2[C@@H]2C[C@@H](O)[C@H](Nc3cccc(C(F)(F)F)c3)CCN12	.	4.9%	.	.
CNC(=S)N1CCC(Cc2ccccc2)CC1	1.9%	3.2%	?	-5.3%
Cc1ccc(/C=N/NC(=O)Cc2ccc(O)cc2)s1	7.38µM*	0.9%	5.8%	-3.5%
SMILES	Pf growth 96h	SARS PLpro yeast	Pf growth 48h	NS1 inh
CCCC[C@@H]1CNCCN1CC1(c2ccccc2)CC1	73.0%	0.3%	?	.
CCN(c1ccc(N=Cc2c(O)n(Cc3ccc(OC)cc3)c(=O)c3ccccc23)cc1)C(C)C	1.47µM*	-1.0%	?	.
COCCN1CC(C(=O)NCc2ncccc2C)CCC1=O (stereo unspecified)	32.0%	-8.7%	18.1%	2.0%
CN1/C(=C\C=Nc2cc(S(=O)(=O)N3CCOCC3)ccc2N2CCOCC2)C(C)(C)c2ccccc21	8.28µM*	-5.8%	-24.6%	-1.9%
COc1ccc(CN2CCN(C(=O)c3c(-c4ccccc4)noc3C)CC2)cc1F	-1.0%	-3.0%	?	.
CC1Nc2ncnc(N3CCN(c4ccccn4)CC3)c2N(Cc2ccccc2)C1=O (stereo unspecified)	2.62µM*	-4.1%	11.7µM*	.
Cc1ccc(O)c(C(=O)c2cnc3c(c2)c(=O)n(C)c(=O)n3C)c1	10.4µM*	-0.6%	?	15.4%
O=C(O)c1cccc(-c2ccc3c(c2)OCO3)c1	3.7µM*	-2.9%	6.6%	-66.5%
FC(F)(F)c1ccc(CN2C[C@@H]3C(c4ccc(C(F)(F)F)cc4)C4(c5cccnc5)CC3(C4)[C@H]2c2ccccc2)cc1 (stereo partly specified)	2.08µM*	0.8%	2.08µM*	4.2%
O=C(c1cccc(C(F)(F)F)c1)N1CCc2c([nH]c3ccccc23)C1C(F)(F)F (stereo unspecified)	11.7µM*	-3.5%	8.28µM*	2.1%
O=C(NC1CCCCC1)c1nn2c(C(F)(F)F)cc(-c3ccco3)nc2c1Br	-10.2%	5.6%	15.6%	1.5%
Cn1c(=O)oc2cc(S(=O)(=O)NCCC(=O)NCc3ccc(F)cc3)ccc21	13.1µM*	-9.1%	4.4%	-6.8%
O=c1c2ccccc2[nH]c(=S)n1CCN1CCCC1	4.7%	-0.2%	-4.1%	3.9%
O=S(=O)(/N=C(/c1ccccc1)N1CCOCC1)c1ccc(F)cc1F	.	6.0%	.	.
CN(C(=O)CSc1nnc(-c2ccccc2F)n1N)C1CCCCC1	-25.9%	2.3%	-21.4%	.
C=CCNC(=S)N1CCN(c2cc3c(cc2F)c(=O)c(C(=O)O)cn3CC)CC1	2.33µM*	0.3%	?	6.7%
S=C1SCN(Cc2ccco2)CN1Cc1ccco1	4.65µM*	-6.7%	?	-63.8%
COc1cc2c(cc1NC(=O)CN(C)Cc1ccc(OC)c(OC)c1)oc1ccccc12	7.38µM*	-21.6%	9.28µM*	-19.0%
COc1ccccc1CC(=O)N1CCN(C(=O)c2ccco2)CC1	?	10.6%	10.0%	6.1%
Cc1ccc(NC(=O)OCc2cccs2)cc1	262.6%	-16.5%	200.9%	-14.0%
CCOC(=O)c1cnc2ccc(OCC)cc2c1NCCN1CCOCC1	?	0.6%	?	3.2%
CCOC(=O)Cn1c(CN(Cc2ccccc2)Cc2ccccc2)nc2c1c(=O)n(C)c(=O)n2C	?	-5.4%	5.86µM*	.
COc1c(O)ccc2c1CN1CCc3cc4c(cc3[C@@H]1C2)OCO4	.	.	.	1.0%
CCSc1nnc(-c2ccccc2SC)o1	8.28µM*	0.7%	i	.
COc1ccc(NC(=O)c2ccc(-c3nn(C)c(=O)c4ccccc34)cc2)cc1	428.9%	1.3%	-20.5%	0.9%
CCc1ccc(NC(=O)C(C)Sc2ccc(S(=O)(=O)N3CCN(C)CC3)cn2)cc1 (stereo unspecified)	-7.5%	12.5%	?	.
CC(=O)O[C@]1(C(C)=O)CC[C@H]2[C@@H]3C=C(Cl)C4=CC(=O)[C@@H]5C[C@@H]5[C@]4(C)[C@H]3CC[C@@]21C	8.49µM*	-3.0%	10.7µM*	.
Cc1cccc(NC(=O)N2C[C@H]3C[C@@H](C2)c2cccc(=O)n2C3)c1	18.7%	-2.8%	4.8%	-7.2%
CCOC(=O)c1nc(N)c(C(=O)OCC)[nH]1	.	5.3%	16.5%	12.0%

Compound activity deposited in PubChem BioAssay by National Center for Advancing Translational Sciences (NCATS).
